Results filed as inconclusive are left out. Calls of active or inactive are those of the source. Unless noted, calls follow the shape of the dose curve; as a rule, active = well fitted curve in the direction sought with a large enough effect; inconclusive = small, poorly fitted or top-dose-only effect, or another doubt; inactive = no such curve, though single readings can be large; an effect the other way counts as inactive or inconclusive.
Tests used:
[1] = qHTS assay for measurement of the activity of small molecule inhibitors on Zika virus induced Caspase-3 activity in human iPSC derived neural progenitor cells (hNPCs) (AID 1224857); also: nearly all actives have a fitted effect of over 65% in size
Summary of the method: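 Zika virus (2 FFU/cell) infection of human iPSC-derived NPCs, 6 h, following 1 h compound preincubation. Read-out: Caspase-Glo 3/7 luminescence.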

[2] = qHTS assay for measurement of the activity of small molecule inhibitors on Zika virus induced Caspase-3 activity in human astrocytoma cells (AID 1224859)
Summary of the method: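 Caspase activation in ZIKV-infected SNB-19 cells (2 FFU/cell, 6 h) measured by Caspase-Glo 3/7 luminescence after 30 min RT; compound pre-incubated 1 h; normalised to uninfected and infected controls.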

[3] = Natriuretic polypeptide receptor (hNpr1) antagonism - Pilot counterscreen GloSensor control cell line (AID 1347045; calls by dose curve; also: series mostly up to about 38 µM)
Summary of the method: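 HEK293 cGMP-sensor cells; 2% GloSensor reagent 2 h RT; LOPAC compounds in 1:5 titrations 30-50 min; 50 uM SNP 20 min; luminescence pre-read and post-read.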

[4] = target: Atrial natriuretic peptide receptor 1 (Homo sapiens) (UniProt P16066); assay: Natriuretic polypeptide receptor (hNpr1) antagonism - Pilot screen (AID 1347049; calls by dose curve;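 also: agonist-evoked cGMP luminescence read 20 min after hNppA addition; series mostly up to about 58 µM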)
Summary of the method: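 cGMP-sensor HEK293/hNpr1 cells, 1500/well, plated overnight at 37C. 2% GloSensor reagent, 2 h RT. Compound (23 nL pin transfer) 30 min RT, baseline luminescence pre-read. 0.1 nM hNppA, 20 min RT, post-read.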

[5] = target: Atrial natriuretic peptide receptor 2 (Homo sapiens) (UniProt P20594); assay: Natriuretic polypeptide receptor (hNpr2) antagonism - Pilot subtype selectivity assay (AID 1347050; calls by dose curve)
Summary of the method: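 Luminescence from a genetically encoded cGMP luciferase biosensor in hNpr2-expressing HEK293 cells is read before and 20 min after adding 1 nM hNppC. Test compounds, in interplate 1:5 titrations, are added 30-50 min ahead of the agonist.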

[6] = NS1 protein of Zika virus - qHTS assay to identify small molecule inhibitors in human HEK 293 cells (AID 1347053); also: series mostly up to about 46 µM; nearly all actives have a fitted effect of over 55% in size
Summary of the method: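 TR-FRET signal from two anti-ZIKV NS1 antibodies quantified NS1 in HEK 293 cells 24 h after MR766 infection at MOI = 0.5; compounds were added 1 h before virus. Uninfected cells and infected cells defined the NS1 normalization range.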

[7] = target: T1, Tyrosine-protein phosphatase non-receptor type substrate 1 (Homo sapiens) + Leukocyte surface antigen CD47 (Homo sapiens) (UniProt P78324+Q08722); assay: CD47-SIRPalpha protein protein interaction - LANCE assay qHTS validation (AID 1347057; active = well fitted curve in the direction sought with a large enough effect in the signal ratio, with a control signal flat, not every such curve was filed as active; the % refers to the signal ratio; also: series mostly up to about 38 µM)
Summary of the method: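 Inhibition of soluble CD47/SIRPalpha ectodomain association by titrated compounds, measured as 665/615 nm time-resolved FRET ratio after sequential 30 min room-temperature incubations.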

[8] = target: T1, Tyrosine-protein phosphatase non-receptor type substrate 1 (Homo sapiens) + Leukocyte surface antigen CD47 (Homo sapiens); assay: CD47-SIRPalpha protein protein interaction - HTRF assay qHTS validation (AID 1347058; active = well fitted curve in the direction sought with a large enough effect in the signal ratio, not every such curve was filed as active; the % refers to the signal ratio; also: series mostly up to about 38 µM)
Summary of the method: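 Soluble extracellular domains (6His-CD47, Avi-tag-biotinylated SIRPalpha) in PBS pH 7.4 with 0.05% IGEPAL CA-630. Compounds were preincubated 30 min at RT with CD47 and anti-His-Eu, then SIRPalpha and SAV-XL665 were added. TR-FRET 665/615 ratio.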

[9] = target: T1, Tyrosine-protein phosphatase non-receptor type substrate 1 (Homo sapiens) + Leukocyte surface antigen CD47 (Homo sapiens); assay: CD47-SIRPalpha protein protein interaction - Alpha assay qHTS validation (AID 1347059);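 also: bead proximity luminescence from CD47 binding SIRPalpha after compound preincubation with SIRPalpha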
Summary of the method: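 SIRPalpha-biotin 25 nM + cpd, 30 min RT, dark; add CD47-His 12.5 nM, 30 min; add Ni-NTA/SAV beads 10 ug/mL, 30 min; AlphaScreen. Buffer PBS pH 7.4 + 0.05% IGEPAL CA-630. Non-biotinylated SIRPalpha as control inhibitor.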

[10] = target: Parathyroid hormone/parathyroid hormone-related peptide receptor (Homo sapiens) (UniProt Q03431); assay: qHTS for PTHR1 Agonists: Optimization Screen against the NCGC LOPAC library (AID 1347079);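 also: GloSensor cAMP luminescence in HEK-293 GP2 cells expressing human PTHR1 with IBMX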
Summary of the method: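 Signal increase flags agonism. GP2 cells, derived from HEK-293, express human PTHR1 and a GloSensor cAMP construct.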

[11] = target: N-terminal Xaa-Pro-Lys N-methyltransferase 1 (Homo sapiens) (UniProt Q9BV86); assay: qHTS Assay for Inhibitors of N-terminal methyltransferase 1 (NTMT1): LOPAC validation of the NTMT1 SAHH-coupled ThioGlo3 Assay (AID 1347143);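 also: SAH from peptide methylation measured as thiol fluorescence via SAHH coupling and ThioGlo3; nearly all actives have a fitted effect of over 70% in size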
Summary of the method: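 Steps: dispense 125nM NTMT1; pin-transfer test compounds at several concentrations, with 1uM RCC1-6 peptide as control; incubate 1 min; start with reagent holding 100uM SAM, 10uM SAHH, 15uM ThioGlo3; read at 0 and 30 min.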

[12] = system: Zika virus NS2B-NS3 protease (unlinked); assay: Optimization of GU AMC qHTS for Zika virus inhibitors: Unlinked NS2B-NS3 protease assay (AID 1347151); also: series mostly up to about 52 µM; nearly all actives have a fitted effect of over 80% in size
Summary of the method: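 Unlinked protease (25 nM final); buffer 10 mM Tris-HCl pH 8.0 + 0.01% Tween 20; AMC substrate; 15 min RT, dark; Δfluorescence normalized to no-inhibitor/no-enzyme controls; 4-parameter Hill fit.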

Measured: Potency

Chain of Atrial natriuretic peptide receptor 2 (Homo sapiens) (P20594 whole entry, looked up): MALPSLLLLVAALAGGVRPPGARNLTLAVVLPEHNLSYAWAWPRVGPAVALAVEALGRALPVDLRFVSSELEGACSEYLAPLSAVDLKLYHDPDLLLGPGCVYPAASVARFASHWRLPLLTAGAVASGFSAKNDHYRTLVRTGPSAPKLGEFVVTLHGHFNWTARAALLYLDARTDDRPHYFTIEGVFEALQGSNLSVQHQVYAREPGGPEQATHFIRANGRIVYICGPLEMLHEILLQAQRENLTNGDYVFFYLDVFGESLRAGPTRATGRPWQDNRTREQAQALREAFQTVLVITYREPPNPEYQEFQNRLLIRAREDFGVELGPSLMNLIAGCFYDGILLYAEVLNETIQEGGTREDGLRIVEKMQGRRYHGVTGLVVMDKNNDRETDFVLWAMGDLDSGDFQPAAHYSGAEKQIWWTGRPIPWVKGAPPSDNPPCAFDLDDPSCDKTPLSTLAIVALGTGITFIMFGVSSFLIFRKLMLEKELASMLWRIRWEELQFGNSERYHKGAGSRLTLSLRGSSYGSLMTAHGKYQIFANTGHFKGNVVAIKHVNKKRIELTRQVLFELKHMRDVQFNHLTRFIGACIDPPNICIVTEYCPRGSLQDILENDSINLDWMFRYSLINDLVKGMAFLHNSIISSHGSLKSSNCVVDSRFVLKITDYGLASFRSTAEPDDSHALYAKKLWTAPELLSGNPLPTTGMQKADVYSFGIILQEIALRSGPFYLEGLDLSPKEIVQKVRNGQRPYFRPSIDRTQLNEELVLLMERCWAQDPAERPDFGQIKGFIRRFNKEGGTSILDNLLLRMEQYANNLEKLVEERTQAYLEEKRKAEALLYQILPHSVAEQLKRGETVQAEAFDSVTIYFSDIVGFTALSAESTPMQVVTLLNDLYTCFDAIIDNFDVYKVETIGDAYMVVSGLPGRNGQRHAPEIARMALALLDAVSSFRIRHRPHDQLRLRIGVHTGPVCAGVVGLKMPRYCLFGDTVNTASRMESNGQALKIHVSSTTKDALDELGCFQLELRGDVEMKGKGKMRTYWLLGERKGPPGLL
Chain of Atrial natriuretic peptide receptor 1 (Homo sapiens) (P16066 whole entry, looked up): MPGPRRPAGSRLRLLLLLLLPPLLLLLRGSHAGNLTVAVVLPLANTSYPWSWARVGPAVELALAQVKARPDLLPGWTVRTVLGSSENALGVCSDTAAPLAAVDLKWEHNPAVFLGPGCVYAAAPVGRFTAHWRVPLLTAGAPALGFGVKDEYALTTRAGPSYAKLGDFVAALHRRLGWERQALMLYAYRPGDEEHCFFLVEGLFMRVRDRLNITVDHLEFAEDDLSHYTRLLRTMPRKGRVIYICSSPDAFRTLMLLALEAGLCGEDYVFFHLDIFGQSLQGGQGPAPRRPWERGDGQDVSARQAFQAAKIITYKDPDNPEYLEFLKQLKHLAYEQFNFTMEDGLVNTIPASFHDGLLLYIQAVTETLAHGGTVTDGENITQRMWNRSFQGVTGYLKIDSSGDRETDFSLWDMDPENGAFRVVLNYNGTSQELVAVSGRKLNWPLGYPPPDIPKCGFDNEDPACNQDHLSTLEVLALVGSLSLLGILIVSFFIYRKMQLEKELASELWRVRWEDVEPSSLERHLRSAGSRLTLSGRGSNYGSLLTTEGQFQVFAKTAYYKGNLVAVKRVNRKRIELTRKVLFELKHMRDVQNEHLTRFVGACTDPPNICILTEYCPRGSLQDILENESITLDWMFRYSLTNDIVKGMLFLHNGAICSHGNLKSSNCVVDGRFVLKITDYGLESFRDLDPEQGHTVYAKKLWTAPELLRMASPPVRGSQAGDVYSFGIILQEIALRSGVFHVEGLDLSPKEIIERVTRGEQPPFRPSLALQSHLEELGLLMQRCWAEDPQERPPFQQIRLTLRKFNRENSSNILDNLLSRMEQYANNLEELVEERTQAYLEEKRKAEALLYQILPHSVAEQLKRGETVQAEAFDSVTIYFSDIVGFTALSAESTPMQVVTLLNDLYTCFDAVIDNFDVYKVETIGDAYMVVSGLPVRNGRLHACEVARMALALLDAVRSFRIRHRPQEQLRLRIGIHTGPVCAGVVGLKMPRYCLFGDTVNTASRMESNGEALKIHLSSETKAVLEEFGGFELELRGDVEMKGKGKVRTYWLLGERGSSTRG
Chain of Parathyroid hormone/parathyroid hormone-related peptide receptor (Homo sapiens) (Q03431 whole entry, looked up): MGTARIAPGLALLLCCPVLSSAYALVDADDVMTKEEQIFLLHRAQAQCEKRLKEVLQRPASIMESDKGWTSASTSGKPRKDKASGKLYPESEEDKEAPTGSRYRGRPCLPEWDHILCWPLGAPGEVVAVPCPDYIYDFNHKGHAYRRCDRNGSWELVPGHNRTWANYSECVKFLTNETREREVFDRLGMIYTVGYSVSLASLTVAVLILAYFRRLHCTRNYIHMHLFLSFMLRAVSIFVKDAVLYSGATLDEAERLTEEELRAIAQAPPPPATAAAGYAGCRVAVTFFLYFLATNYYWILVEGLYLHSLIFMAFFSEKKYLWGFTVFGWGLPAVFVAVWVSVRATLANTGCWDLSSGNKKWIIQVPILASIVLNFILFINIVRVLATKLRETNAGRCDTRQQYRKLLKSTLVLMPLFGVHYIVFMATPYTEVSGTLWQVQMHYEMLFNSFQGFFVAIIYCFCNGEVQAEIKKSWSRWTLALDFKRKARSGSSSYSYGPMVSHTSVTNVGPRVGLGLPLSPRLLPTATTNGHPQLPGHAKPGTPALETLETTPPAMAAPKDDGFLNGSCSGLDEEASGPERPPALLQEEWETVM
Chain of N-terminal Xaa-Pro-Lys N-methyltransferase 1 (Homo sapiens) (Q9BV86 whole entry, looked up): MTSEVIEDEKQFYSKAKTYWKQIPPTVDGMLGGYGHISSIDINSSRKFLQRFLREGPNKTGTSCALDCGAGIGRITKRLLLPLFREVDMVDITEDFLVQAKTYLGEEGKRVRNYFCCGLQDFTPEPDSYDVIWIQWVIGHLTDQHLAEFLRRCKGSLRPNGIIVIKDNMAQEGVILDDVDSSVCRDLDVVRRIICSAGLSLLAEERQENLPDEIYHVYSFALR
T1 sequence (P78324 whole entry, looked up, the tested form may be a part): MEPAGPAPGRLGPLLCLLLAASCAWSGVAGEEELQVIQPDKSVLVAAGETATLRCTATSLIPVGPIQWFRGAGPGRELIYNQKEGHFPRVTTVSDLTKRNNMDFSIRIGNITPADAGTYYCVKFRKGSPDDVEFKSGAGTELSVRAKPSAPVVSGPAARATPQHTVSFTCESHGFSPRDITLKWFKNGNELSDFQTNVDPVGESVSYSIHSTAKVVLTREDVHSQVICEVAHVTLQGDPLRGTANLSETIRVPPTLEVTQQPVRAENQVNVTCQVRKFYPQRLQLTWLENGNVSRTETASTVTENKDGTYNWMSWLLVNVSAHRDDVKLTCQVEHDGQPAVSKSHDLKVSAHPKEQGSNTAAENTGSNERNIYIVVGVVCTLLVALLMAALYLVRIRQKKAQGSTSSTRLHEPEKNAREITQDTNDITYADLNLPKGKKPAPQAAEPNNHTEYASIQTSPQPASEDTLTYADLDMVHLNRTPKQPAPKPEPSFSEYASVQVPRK
T1 sequence (Q08722 whole entry, looked up, the tested form may be a part): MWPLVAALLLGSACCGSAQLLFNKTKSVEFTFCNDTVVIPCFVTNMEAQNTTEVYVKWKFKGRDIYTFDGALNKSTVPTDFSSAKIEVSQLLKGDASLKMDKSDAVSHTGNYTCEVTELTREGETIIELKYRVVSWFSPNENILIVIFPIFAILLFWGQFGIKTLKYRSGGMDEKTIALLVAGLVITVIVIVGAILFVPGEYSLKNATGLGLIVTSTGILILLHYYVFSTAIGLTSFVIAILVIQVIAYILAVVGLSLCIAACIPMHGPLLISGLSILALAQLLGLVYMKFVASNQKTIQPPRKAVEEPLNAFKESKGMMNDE

COc1cc(C(O)C(=O)O)ccc1O (stereo not given)
inactive: [1] | [2] | [3] | [4] | [5] | [6] | [7] | [8] | [9] | [10] | [11] | [12]

NCC(O)(CS(=O)(=O)O)c1ccc(Cl)cc1 (stereo not given)
inactive: [1] | [2] | [3] | [4] | [5] | [6] | [7] | [8] | [9] | [10] | [11] | [12]

C=CC[C@H](N)C(=O)O
inactive: [1] | [2] | [3] | [4] | [5] | [6] | [7] | [8] | [9] | [10] | [11] | [12]

O[Si](CCCN1CCCCC1)(c1ccc(F)cc1)C1CCCCC1 (stereo not given)
inactive: [1] | [2] | [3] | [4] | [5] | [6] | [7] | [8] | [9] | [10] | [11] | [12]

COc1ccc2c(c1)c(CC(=O)O)c(C)n2C(=O)c1ccccc1
inactive: [1] | [2] | [3] | [4] | [5] | [6] | [7] | [8] | [9] | [10] | [11] | [12]

NC(=O)CC[C@H](N)C(=O)O
inactive: [1] | [2] | [3] | [4] | [5] | [6] | [7] | [8] | [9] | [10] | [11] | [12]

NC(N)=NC(N)=Nc1ccccc1
inactive: [1] | [2] | [3] | [4] | [5] | [6] | [7] | [8] | [9] | [10] | [11] | [12]

Nc1ncnc2c1nc(Br)n2C1OC2COP(=O)(O)O[C@@H]2C1O (stereo not given in full)
inactive: [1] | [2] | [3] | [4] | [5] | [6] | [7] | [8] | [9] | [10] | [11] | [12]

CC(=O)O[C@H]1Cc2ccccc2N(C(N)=O)c2ccccc21
inactive: [1] | [2] | [3] | [4] | [5] | [6] | [7] | [8] | [9] | [10] | [11] | [12]

COC(=O)C(C)(N)Cc1ccc(O)cc1 (stereo not given)
inactive: [1] | [2] | [3] | [4] | [5] | [6] | [7] | [8] | [9] | [10] | [11] | [12]
